Most compounds without a hit are left out; they make up all but 1.1% or so of the library.
SRC3 inh = SRC3 coactivator transcriptional activity inhibitors, primary screen, cell-based, luminescence; Nuclear receptor coactivator 3 (Homo sapiens), Q9Y6Q9; HEK293 GAL4-SRC3 luciferase reporter; inhibition, % at 3.6 µM; 360,000 tested, 0.17% active;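 active = inhibition above a per-campaign cutoff, the mean of all compounds plus 3 SD, cut at about 60% in these data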;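 note: 0% = DMSO-treated cells and 100% = gossypol-treated cells at 36 µM; higher means less SRC3-driven luciferase light from the GAL4 reporter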
NCOA1 inh = SRC1 coactivator transcriptional activity inhibitors, primary screen, cell-based, luminescence | inhibition, % at 3.6 µM | HEK293 GAL4-SRC1 luciferase reporter | 360,000 tested, 0.12% active | Nuclear receptor coactivator 1 (Homo sapiens), Q15788;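 active = inhibition above the campaign mean plus 3 SD, with each screening campaign given its own cutoff, cut at about 60% in these data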;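 note: 0% = DMSO treated cells and 100% = gossypol at 36 µM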
SRC2 inh = inhibition of GAL4-SRC2 driven luciferase reporter, primary screen, SRC2 inhibitor project, cell-based, luminescence; Nuclear receptor coactivator 2 (Homo sapiens), Q15596; HEK293 GAL4-SRC2 luciferase reporter; inhibition, % at 9 µM; 370,000 tested, 0.17% active; AID 651957, 2012;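 active = inhibition above the mean inhibition of all tested compounds plus 3 SD, set per campaign, cut at about 52% in these data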;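 note: 0% = DMSO treated cells and 100% = cells given Gossypol at 36 µM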
NR2F2 inh = NR2F2 transcriptional activity inhibitors, primary screen, cell-based, luciferase reporter, HEK293T, luminescence; COUP transcription factor 2 (Homo sapiens), P24468; HEK293T NGFI-A luciferase reporter; inhibition, % at 8.6 µM; 370,000 tested, 0.7% active; AID 686940, 2013;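 active = inhibition above a per-plate cutoff, mean inhibition of test wells between control levels plus 3 SD, cut at about 38% in these data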;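 note: cells cotransfected with COUP-TFII expression vector driving the NGFI-A reporter; 0% = median of COUP-TF2 test wells and 100% = reporter-only cells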
LRH-1 inv ag = LRH-1 (NR5A2) inverse agonists, primary screen, cell-based, luminescence, HEK293T, StAR-luciferase reporter | LRH-1 transfected, 24 h | 360,000 tested, 0.13% active | AID 602396, 2012 | inhibition, % at 3.6 µM | Nuclear receptor subfamily 5 group A member 2 (Homo sapiens), O00482;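 active = inhibition above the mean inhibition of all tested compounds plus 3 SD, cut at about 73% in these data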;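 note: 0% = DMSO wells and 100% = reporter-only cells lacking LRH-1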
Target sequence (O00482 whole entry, looked up): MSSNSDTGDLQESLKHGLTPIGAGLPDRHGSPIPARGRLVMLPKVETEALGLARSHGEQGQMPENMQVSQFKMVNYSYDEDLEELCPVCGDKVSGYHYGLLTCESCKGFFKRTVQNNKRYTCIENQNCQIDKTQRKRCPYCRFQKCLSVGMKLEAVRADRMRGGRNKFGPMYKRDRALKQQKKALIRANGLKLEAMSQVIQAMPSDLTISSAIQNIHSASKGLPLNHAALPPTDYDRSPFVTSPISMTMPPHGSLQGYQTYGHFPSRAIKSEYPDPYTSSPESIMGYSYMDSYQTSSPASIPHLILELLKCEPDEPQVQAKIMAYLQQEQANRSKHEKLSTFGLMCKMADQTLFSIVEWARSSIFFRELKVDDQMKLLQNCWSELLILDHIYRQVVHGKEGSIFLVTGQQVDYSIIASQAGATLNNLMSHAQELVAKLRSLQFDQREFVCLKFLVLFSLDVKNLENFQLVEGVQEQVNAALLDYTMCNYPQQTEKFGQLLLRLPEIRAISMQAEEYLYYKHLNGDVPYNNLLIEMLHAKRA
GalR3 antagonist = GalR3 antagonists in HEK293 cells, primary screen, cell-based, fluorescence readout; Galanin receptor type 3 (Homo sapiens), O60755; HEK293 GalR3-CNG cAMP membrane potential fluorescence; galR3 body fused to GalR1 C-terminus; inhibition, % at 3 µM; 360,000 tested, 0.44% active; AID 651719, 2012;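 active = inhibition above the screen-wide average plus 3 SD, cut at about 13% in these data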;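 note: forskolin and galanin both at EC90 stimulate the cells; cAMP rise reported by CNG channel membrane potential dye signal; 0% = forskolin plus galanin with DMSO and 100% = forskolin alone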
Gal4-VP16 ctr = Gal4-VP16 luciferase reporter inhibitors, counter-screen for COUP-TFII antagonist project, cell-based, luminescence, HEK293 | shares compounds with NR2F2 inh | inhibition, % at 8.5 µM | 2,500 tested, 25% active; in the data active = inhibition above about 13%
NR2F2 inh conf = NR2F2 transcriptional activity inhibitors, confirmation, cell-based, luciferase reporter, HEK293, triplicate. shares compounds with NR2F2 inh. inhibition, % at 8.5 µM. 2,500 tested, 45% active. HEK293 NGFI-A luciferase reporter, luminescence. AID 687008, 2013;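 active = mean inhibition over three repeats above a set limit taken from the earlier primary screen, cut at about 38% in these data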;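 note: 100% = cells given the luciferase reporter alone without the COUP-TF2 vector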
Numbers without * were called inactive; / = no result given.

SMILES | SRC3 inh | NCOA1 inh | SRC2 inh | NR2F2 inh | LRH-1 inv ag | GalR3 antagonist | Gal4-VP16 ctr | NR2F2 inh conf
C=CS(=O)(=O)N(Cc1ccc(F)cc1)C(=C)C(=O)OC | / | / | 34 | 68* | / | / | 17* | 17
O=C(O)Cn1cnc2c(OCc3ccccc3)ncnc21 | -36 | 3 | 18 | -9 | 0 | -1 | / | /
O=C1NC(Cc2ccccc2)c2nc3ccc(Cl)cc3c(=O)n2-c2cc3ccccc3cc21 (configuration not stated) | -12 | 4 | 11 | -12 | -15 | -5 | / | /
Nc1c(C(=O)N/N=C/c2ccc(Cl)cc2)cnn1-c1ccccc1 | -29 | -17 | -6 | 16 | -27 | -3 | / | /
O=C1C(=O)c2cccnc2-c2ncccc21 | 91* | 89* | 94* | 103* | 104* | -12 | 97* | 112*
COc1ccc(CCNc2ncnc3c2oc2ccccc23)cc1OC | 36 | 25 | 18 | 76* | 50 | -1 | 2 | 73*
C[C@H]1[C@@H](OC(=O)NCCc2ccccc2)CC[C@@]23CCCN2C(=O)CCC[C@@H]13 | / | / | / | 2 | / | / | / | /
Cc1cccc[n+]1CCCCCCCCCC[n+]1ccccc1C | 26 | 9 | 7 | 30 | 17 | -6 | / | /
C[C@H](NS(=O)(=O)c1ccc([N+](=O)[O-])cc1)C(=O)NCCNC(=O)[C@@H](C)NS(=O)(=O)c1ccc([N+](=O)[O-])cc1 | / | / | / | -2 | / | / | / | /
N#CCSc1nnc(-c2sc3ccccc3c2Cl)o1 | 15 | 13 | 0 | 53* | 12 | -5 | 5 | 44*
COc1cccc(/C=N/Nc2ccc(S(=O)(=O)O)cc2)c1O | -6 | 8 | 6 | -13 | -4 | -6 | / | /
CNc1nc2c(c(=O)n(C)c(=O)n2C)n1Cc1ccccc1 | 31 | 22 | 10 | 41* | 40 | -8 | -3 | 21
CCOC(=O)[C@]12CCCCC/C=C\1N(Cc1ccc(OC)cc1)C(=O)[C@H]2CC(=O)NCc1cccc(C(F)(F)F)c1 | / | / | 10 | 10 | / | / | / | /
COc1ccc(CN2CCN(C(=O)c3ccc(S(=O)(=O)N4CCCCCC4)cc3)CC2)cc1F | 20 | 13 | -37 | 53* | 28 | -1 | -5 | 32
C[C@@H]1C[C@@H]2O[C@H]2CCCCC(=O)Cc2cc(O)cc(O)c2C(=O)O1 | / | / | 41 | 63* | / | / | 59* | 65*
O=C(NCc1ccc(F)c(F)c1)c1ccc(-c2ccc(F)c(F)c2)c2ccoc12 | 12 | 7 | -1 | 6 | 24 | -7 | / | /
Cc1cc(-c2ccc(C(C)C)c(S(=O)(=O)N3CCOc4ccccc43)c2)on1 | 5 | -6 | -7 | 9 | 4 | -3 | / | /
CCCCOc1ccc(C(=O)C(CN2CCOCC2)c2ccccc2)cc1 (configuration not stated) | -12 | -13 | 28 | -14 | 10 | -3 | / | /
O=C(CCCc1nc(-c2ccccc2Cl)no1)NC1CCCC1 | 63* | 45 | 90* | 73* | 26 | -2 | 0 | 3
Cc1cc(O)c(Sc2ncn[nH]2)cc1NS(=O)(=O)c1ccc(Cl)cc1 | 17 | 12 | 14 | -10 | -22 | 2 | / | /
CCc1ccc(-c2nc(CSCC(=O)NCc3ccco3)c(C)o2)cc1 | 45 | 38 | 80* | 77* | 38 | -2 | 8 | 20
O=C(CCCN1C(=O)/C(=C/c2ccccc2Cl)SC1=S)NNC(=O)c1ccc(Cl)cc1Cl | 34 | 27 | 81* | 72* | 3 | -2 | 39* | 42*
CCN(CC)c1ccc(NS(=O)(=O)c2cn(C)c(=O)n(C)c2=O)c(C)c1 | -7 | -2 | -20 | 78* | 15 | / | -13 | -7
Cc1cc2c(=Cc3ccc(N(C)C)cc3)c3ccccc3n2[n+]1C | 62 | 53 | -41 | 75* | 76* | 1 | 12 | 63*
Cc1ccc(-c2c[n+]3c(n2-c2ccccc2)CCC3)cc1 | 32 | 31 | 30 | 60* | 29 | -2 | -2 | 34
SMILES | SRC3 inh | NCOA1 inh | SRC2 inh | NR2F2 inh | LRH-1 inv ag | GalR3 antagonist | Gal4-VP16 ctr | NR2F2 inh conf
Cc1c[nH]c2cccc(-c3ccc(OCc4ccccc4)cc3)c12 | / | / | -20 | -115 | / | / | / | /
C=CCN=c1scc(-c2ccc3c(c2)NC(=O)CO3)n1/N=C(\C)c1ccccn1 | 28 | -3 | 16 | 56* | 36 | -5 | 12 | 63*
CCOC(=O)[C@]12CCCCC/C=C\1N(Cc1ccc(OC)cc1)C(=O)[C@H]2CC(=O)N1CCSCC1 | / | / | -19 | 7 | / | / | / | /
COC(=O)CCn1nnc(-c2ccc(C(C)C)cc2)n1 | 44 | 51 | 86* | 86* | 49 | 1 | 83* | 87*
CCCCCOc1ccc(Br)cc1CSC(=N)N | 27 | -14 | 30 | 66* | 43 | 19* | 16* | 47*
CCn1c(C(C)NC(C)=O)nc2ccccc21 (configuration not stated) | 4 | -13 | -35 | -10 | -27 | / | / | /
O=C(NC1CCCCN(Cc2cccc(Cl)c2)C1=O)c1ccc(-c2ccccc2)cc1 (configuration not stated) | / | / | 8 | 5 | / | / | / | /
COc1ccccc1N(/N=C1\Sc2ccccc2C1=O)C(C)=O | 26 | 21 | -18 | 39* | 27 | -1 | -21 | 33
O=C(OC12CCCN(C1)/C(=C/c1ccncc1)C2)c1ccco1 (configuration not stated) | / | / | 2 | 38* | / | / | 5 | 23
CCCCN1C=CC(=C2C(=O)c3ccccc3C2=O)C=C1 | 60 | 44 | 76* | 80* | -9 | -1 | 67* | 67*
COc1ccc(CN(CC#Cc2ccc(C)cc2)C(N)=NC(=O)CCc2ccccc2)c(OC)c1 | / | / | 24 | 12 | / | / | / | /
COc1ccc(S(=O)(=O)N2CCOCC2)cc1NC(=O)CCNC(=O)c1ccc(Cl)cc1 | -11 | -5 | 12 | 4 | -9 | -4 | / | /
COC(=O)c1ccc(-c2nc3cc(N)ccc3o2)cc1 | -13 | -40 | 42 | 41* | 29 | -2 | 22* | -11
